# According to PubChem BioAssay AID624331 (National Center for Advancing Translational Sciences (NCATS), 2012):
# Records with an inconclusive call do not appear. Activity calls are given as the source filed them. The call rests on the fitted dose curve; in most records, active means well fitted activation curve with a large enough effect; inconclusive means small, poorly fitted or top-dose-only effect; inactive means no such curve, though single readings can be large or run the other way.
# Assay: qHTS assay for re-activators of p53 using a Luc reporter: Hit Validation with no p53 Expressed; further: 0% is about no effect
# Details: p53-null cells, luciferase reporter counter-screen; series mostly up to 46.1 µM; activity change, positive = activation: at the top concentration
# Outline: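 Counter-screen of primary hits in a cell line not transfected with p53, in Opti-MEM with 10% FBS; compounds at several concentrations (10 mM stock, 1:5; top 46.1 µM in well), 24 h at 37 deg C, 5% CO2. Luminescence read after 10 min with Amplite reagent.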
row,SMILES,"activity change, positive = activation"
1,O=C(CSc1nc2ccccc2c(=O)[nH]1)c1ccc(O)c(O)c1,-15.6% (inactive)
2,O=C(Nc1ccc(NC(=O)C23CC4CC(CC(C4)C2)C3)cn1)c1ccco1,12.5% (inactive)
3,O=C(CSc1nnnn1C1CCCCC1)NCCc1ccccc1,-22.1% (inactive)
4,Cc1cccc(-c2noc(CCC(=O)N3CCN(c4cc(C)ccc4C)CC3)n2)c1,-1.43% (inactive)
5,Cc1c(/C(O)=C2/C(=O)C(=O)N(Cc3cccnc3)C2c2cccs2)cnn1-c1ccccc1 (centres undefined),-12.3% (inactive)
6,O=C(NNC(=O)c1ccc(Cl)cc1Cl)c1ccncc1,-31.3% (inactive)
7,CN(C)c1cccc(C(=O)NNC(=O)CN2C(=O)C3CC=CCC3C2=O)c1 (centres undefined),38.2% (inactive)
8,CCOc1ccc(/C=N/NC(=O)CN2CCSCC2)cc1,-8.87% (inactive)
9,O=c1nc2sc3ccccc3n2c(=O)n1-c1cccc(Cl)c1,64.5% (inactive)
10,CCCN1C(=O)SC(CC(=O)Nc2ccccc2C)C1=O (centres undefined),29.6% (inactive)
11,CC(=O)/C=C(\C)Nc1ccc(-c2cnc(-c3ccccc3)o2)cc1,2.82% (inactive)
12,CN(C)/C=N/c1cnc(C(=O)c2ccc(Cl)cc2)n1C,33.5% (inactive)
13,O=C(Oc1ccccc1/C=C\C(=O)c1cc2ccccc2o1)c1cccc(F)c1,4.1% (inactive)
14,O=C(NCC(=O)N1CCN(c2ncccn2)CC1)c1ccc(F)cc1,-6.5% (inactive)
15,Cc1ccc(-c2nnc(N(C)C(=O)C3CCCO3)s2)cn1 (centres undefined),5.59% (inactive)
16,COc1ccc(NC(=O)CN(C)CC(=O)Nc2ccccc2SC)cc1,-37.7% (inactive)
17,COc1ccc(NC(=O)c2ccccc2)cc1,6.54% (inactive)
18,CCOc1ccc(NS(=O)(=O)c2ccc(C(=O)NC3CCN(Cc4ccccc4)CC3)cc2)cc1,-28.9% (inactive)
19,CCCCn1c(O)c(N=Nc2ccccc2O)c2ccccc21,-32.9% (inactive)
20,CC(C)c1ccc(NC(=S)NN2CCOCC2)cc1,-15.3% (inactive)

row,SMILES,"activity change, positive = activation"
1,CCOc1ccc(-c2nnc(SCC(=O)N3CCNC3=O)o2)cc1,12.5% (inactive)
2,Cc1ccc2nc(-c3ccc(NC(=O)COC(=O)c4ccc(Br)o4)cc3)sc2c1,-74.3% (inactive)
3,Cc1cccc(NC(=O)Nc2ccc(C)cc2Br)c1,6.7% (inactive)
4,C=CCNc1ncnc2c1cnn2-c1ccc(Cl)cc1,55.5% (inactive)
5,c1ccc2sc(-c3ccc4c(c3)OCO4)nc2c1,-24.1% (inactive)
6,COc1ccc(N2CCN(CC(=O)Nc3ccc(C)cc3)CC2)cc1,-7.99% (inactive)
7,Cc1csc(NC(=O)CSc2nnc(-c3cccs3)n2C)n1,-34.1% (inactive)
8,CC(OC(=O)c1cccc([N+](=O)[O-])c1)C(=O)N1CCc2ccccc21 (centres undefined),-25.6% (inactive)
9,CNC(=S)N/N=C/c1cc(Br)cc(Br)c1O,-14.3% (inactive)
10,O=C(c1cccc(Br)c1)c1coc2ccc(O)cc12,46.3% (inactive)
11,CCC(=O)c1ccc(OC(=O)Cc2ccc(OC)cc2)cc1,-69% (inactive)
12,Cc1ccc(C(=O)c2cc([N+](=O)[O-])ccc2N2CCCCC2)cc1C,-48.2% (inactive)
13,CCCCOC(=O)Nc1ccc(N2CCCCC2)cc1,27.2% (inactive)
14,C/C(=N\NS(=O)(=O)c1ccc(Cl)cc1)c1ccc(NC(=O)c2ccco2)cc1,-9.33% (inactive)
15,O=C(CC1NC2CCCCC2NC1=O)Nc1ccc2c(c1)OCO2 (centres undefined),-8.77% (inactive)
16,Cc1nn(-c2ccccc2)c(/N=C/c2ccccc2O)c1-c1ccccc1,-56.3% (inactive)
17,Cc1ccc(N2C(=O)c3ccccc3C2C(=O)c2cc(C)ccc2O)cc1 (centres undefined),-38.5% (inactive)
18,Nc1nonc1-n1nnc(C(=O)N/N=C/c2cc(Br)ccc2O)c1CSC1=NCCS1,-38.8% (inactive)
19,COc1ccc(-n2nc([N+](=O)[O-])c(=NCc3ccco3)n2O)cc1,7.46% (inactive)
